Test results taken from PubChem BioAssay AID652128 (Broad Institute, 2013).
The other results are listed elsewhere or left out. Results filed as inconclusive are left out. Active and inactive are the calls of the source.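 The calls were made as follows: active = fitted half-maximal concentration for signal loss at or below twice the highest dose tested, in every separate run (actives reach about 64 µM in these data); inconclusive = runs disagree, or flat partial signal loss, or poor fit; inactive = the rest.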

Experiment: DNA binders displacing acridine orange – biochemical, fluorescence polarization, cherry-pick, artefact control for RAD52 inhibitor project, dose response (AID 652128)
Conditions: Salmon sperm DNA/acridine orange FP displacement, DNA binding

SMILES	AC50	outcome
CCOc1cccc(=NC2CCCCC2)c2c(C)[nH]c(C)c12	36 µM (active)	
CC1=CC(=Cc2sc3ccccc3[n+]2C)C=C(C)O1		inactive
COc1ccc2c(c1O)-c1cccc3c1[C@@H](C2)N(C)CC3		inactive
C[N+]1(C)CCOC(O)(c2ccc(-c3ccc(C4(O)C[N+](C)(C)CCO4)cc3)cc2)C1 (stereo not given)		inactive
CCCCCCCCCCCCn1ccc(=N)cc1		inactive
